Screening data: PubChem BioAssay, National Center for Advancing Translational Sciences (NCATS)
MCF10A rereplic – A quantitative high throughput screen for small molecules that induce DNA re-replication in MCF 10a normal breast cells. MCF 10A DNA re-replication, Hoechst nuclear intensity, 48 h. Potency, µM (titrated, usually from 46.1 µM), for the others: at the highest dose activity, positive = re-replication, usual class: activators. 2.9% of 350,000 active. AID 624296, 2012; note: potency is the fitted concentration of half-maximal effect; % of control where 0% means no effect; nearly all actives have a fitted effect of over 50% in size
SW480 rereplic – A quantitative high throughput screen for small molecules that induce DNA re-replication in SW480 colon adenocarcinoma cells | SW480 DNA re-replication, Hoechst DNA content imaging, 48 h | Potency, µM (doses to about 46.1 µM), inactives show at the highest dose re-replication activation, usual class: activators | 1.8% of 340,000 active; note: potency is the fitted concentration of half-maximal effect; % of control where 0% means no effect; nearly all actives have a fitted effect of over 55% in size
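Treated cells incubate 48 hr (37 C, 5% CO2), are stained 40 min with Hoechst, and nuclear fluorescence is enumerated; a rise in nuclei with high DNA signal marks re-replication.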
DT40 TDP1 no CPT – qHTS for Inhibitors of human tyrosyl-DNA phosphodiesterase 1 (TDP1): qHTS in cells in absence of CPT | DT40 Tdp1-/- hTDP1 cells, no CPT, ATP luminescence, 48 h | Potency, µM (top dose mostly 46.2 µM), for the others: at the highest dose activity change, negative = growth inhibition, hits mostly inhibitors | 15% of 420,000 active | AID 686978, 2013; note: potency is the fitted concentration of half-maximal effect; % is set by controls: 0 for no effect and ±100 for the full control effect; nearly all actives have a fitted effect of over 55% in size
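Readout: luminescence from CellTiter-Glo after 30 min in the dark at RT. Cells: DT40 Tdp1-/- with stable hTDP1, 400/well. Exposure: compounds alone, ≥48 hr, 37 °C.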
BCR signal inh – qHTS Assay to Find Inhibitors of Chronic Active B-Cell Receptor Signaling; ABC-DLBCL IkBa-CBG/CBR reporter, luminescence ratio, 4 h; Potency, µM (doses to about 46.1 µM), inactives show top-dose activity change, negative = inhibition, actives largely listed as inhibitors; 0.05% of 340,000 active; active = well fitted inhibition curve with a large enough effect in the signal ratio, with a control signal flat, not every such curve was filed as active; inconclusive = small, poorly fitted or top-dose-only effect, or effect the other way, or a change in a side signal; the % refers to the signal ratio;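 note: potency is the fitted concentration of half-maximal effect; plate controls were basal doxycycline-induced cells for no effect and cells given 10 µM MG132 for full effect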
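Doxycycline induced both beetle luciferases in TMD8 lymphoma cells; IKK-driven degradation limits the IkappaBalpha-fused green signal, while red luminescence normalises for cell number and nonspecific effects. Compounds tested up to 46 uM, 4 hrs.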
IL-1B inflam inh – qHTS for Inhibitors of Inflammasome Signaling: IL-1-beta AlphaLISA Primary Screen | activity change, % at 57.5 µM | AID 743279, 2014 | 4.7% of 360,000 active | THP-1 LPS/ATP IL-1B secretion, AlphaLISA, 16 h; hits give low values; in the data active = activity change below about -50%; inconclusive = mostly about -30% to -49%; note: % is set by controls: 0 for no effect and ±100 for the full control effect
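THP-1 cells pretreated 1 hr with compounds (up to 57.5 uM final), then stimulated with LPS (250 ng/mL final) plus ATP (1.25 mM final); secreted IL-1B measured by AlphaLISA after 16 hr, decreased signal indicating inhibition.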
DT40 TDP1 CPT – qHTS for Inhibitors of human tyrosyl-DNA phosphodiesterase 1 (TDP1): qHTS in cells in presence of CPT. Potency, µM (titrated, usually from 46.2 µM), for inactives: at the top dose activity change, negative = growth inhibition, hits mostly inhibitors. 12% of 420,000 active. chicken DT40 Tdp1-/-;hTDP1 cells + 20 nM CPT, ATP luminescence, 48 h. AID 686979, 2013; note: potency is the fitted concentration of half-maximal effect; % is set by controls: 0 for no effect and ±100 for the full control effect; nearly all actives have a fitted effect of over 55% in size
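Cell growth measured by CellTiter-Glo luminescence after a minimum 48 h, 37 C compound exposure with 20 nM CPT in Tdp1-knockout DT40 cells stably expressing hTDP1, seeded 400/well; qHTS titration format.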
Starred values were filed as active, the others as inactive; u = inconclusive; x = not tested or not shown. This is a sample that favours compounds with a hit; in the whole collection about 19% have one here. Unless noted, calls come from the whole dose curve; as a rule, active = well fitted curve in the direction sought with a large enough effect; inconclusive = small, poorly fitted or top-dose-only effect, or another doubt; inactive = no such curve, though single readings can be large; an effect the other way counts as inactive or inconclusive.

SMILES	MCF10A rereplic	SW480 rereplic	DT40 TDP1 no CPT	BCR signal inh	IL-1B inflam inh	DT40 TDP1 CPT
Cc1ccccc1CSCC(=O)c1c(N)n(C)c(=O)n(C)c1=O	25%	-10%	u	3%	22	u
O=C(NNC(=O)c1ccccc1[N+](=O)[O-])c1csc(N2CCOCC2)n1	2%	1%	5%	-10%	0	-16%
O=C(Nc1ccc(N2CCCC2)c(Cl)c1)c1ccco1	-5%	-9%	u	u	u	u
COc1ccc(OC)c(/C=N/NC(=O)c2c(C)nc3ccc(C)cn23)c1	-2%	1%	u	-12%	32	u
COc1ccc(-n2c(C)c(C(C)=O)c3cc(OCC(N)=O)ccc32)cc1	-1%	2%	u	-6%	-16	u
COc1ccc(CNC(=O)O[C@H]2CN(C(=O)OC(C)C)N(C(=O)OC(C)C)[C@@H]3CN(S(=O)(=O)c4ccc(C)cc4)C[C@]23O)cc1OC	x	x	23µM*	x	-30	u
O=C(NC1CCCCC1)c1ccc2c(c1)N(Cc1ccccc1Cl)C(=O)c1ccccc1S2	x	x	u	-8%	x	-20%
COc1ccc(C)cc1S(=O)(=O)n1cnc2ccccc21	u	u	15µM*	-12%	5	13µM*
CCOc1ccc(CSC2=NCCN2)cc1Cl	u	6%	15µM*	u	-19	u
CSCCC(NC(=O)c1ccc(Cl)cc1Cl)C(=O)NNC(=O)c1ccncc1 (configuration not stated)	-4%	-1%	11%	0%	-24	-8%
O=C(NCc1ccccc1C(F)(F)F)c1cccc2c1C(=O)c1ccc(N3CCCCC3)cc1S2(=O)=O	2%	-10%	u	-1%	24	u
C=CCN(c1ccccc1)S(=O)(=O)c1cccc(C(=O)O)c1	-2%	-11%	-6%	u	-7	1%
CCOC(=O)C1CCN(C(=O)C2CC(=O)N(c3ccc4c(c3)OCCO4)C2)CC1 (configuration not stated)	-4%	-1%	19%	2%	3	-14%
CCn1c(=O)cc(OCC(=O)N(C)C2CCCCC2)c2ccccc21	4%	-23%	-2%	u	-1	u
CCc1ccc(CN(C)C(=O)c2cc(COc3ccc(OC)cc3Cl)on2)nc1	7%	-1%	29µM*	-1%	-14	u
Cc1cccc(C(=O)OCC(=O)NCC2COc3ccccc3O2)c1 (configuration not stated)	-2%	-5%	6%	-1%	14	-6%
COC(=O)c1cc(S(=O)(=O)N2CCN(c3ccccc3F)CC2)c[nH]1	11%	-7%	u	-5%	26	u
COC(=O)[C@@]1(Cc2ccc(F)cc2)[C@H]2c3cc(C(=O)N4CCCC4)n(CCc4ccc(OC)c(Br)c4)c3C[C@H]2CN1C(=O)c1ccccc1	x	x	18µM*	x	-67*	u
Cc1ccccc1CN1N=C(/C=C/c2ccccc2)CCC1=O	0%	-1%	23µM*	-5%	-13	-9%
COC(=O)c1scc(-c2ccc(C)cc2)c1S(=O)(=O)N1CCN(c2ccccc2)CC1	x	x	9.2µM*	x	x	12µM*
Nc1o[nH]c(=O)c1C1CCCCC1	-1%	-3%	3%	x	-11	-10%
Cc1ccccc1OCCn1cnc2cc([N+](=O)[O-])ccc2c1=O	3%	-6%	21µM*	9%	0	18µM*
COc1cc(C#Cc2c(-c3cncn3C)n(C)c3ccc(-c4cc(OC)c(OC)c(OC)c4)cc23)cc(OC)c1	0%	u	16µM*	u	-76*	21µM*
COc1ccccc1Cn1cnc2cccnc21	-8%	-7%	7%	u	-10	-20%
O=C(Cc1ccc(F)cc1)Nc1nc(-c2ccc(F)c(F)c2)cs1	2%	8%	u	u	u	8.2µM*
SMILES	MCF10A rereplic	SW480 rereplic	DT40 TDP1 no CPT	BCR signal inh	IL-1B inflam inh	DT40 TDP1 CPT
Cn1c(Sc2ccccc2Cl)c(C=O)c2ccccc21	u	2%	u	u	-63*	u
CC1(C(=O)NCc2ccc(F)c(F)c2)Cc2c(-c3cccc(C(N)=O)c3)ccnc2O1 (configuration not stated)	x	x	u	x	25	u
O=C(NCc1ccccn1)c1cccc(NS(=O)(=O)c2cccc(F)c2)c1	6%	-2%	1.5µM*	-1%	33	1.6µM*
Cc1ccc(OCCNC(=O)C(C)SCC(=O)Nc2ccc(F)cc2)cc1 (configuration not stated)	-1%	-30%	0%	-13%	-5	-17%
CN(Cc1ccon1)C(=O)C1CCN(C2CCN(CCCc3ccccc3)CC2)CC1	-1%	2%	u	1%	-1	u
COc1cc(C(CC(=O)N2CCCC2)c2c(OC)cc(OC)c3ccc(=O)oc23)cc(OC)c1OC (configuration not stated)	3%	1%	-25%	-4%	-6	-14%
Cc1ccc(NC(=O)c2cc(Cl)nc3ccccc23)cc1	2%	-13%	-6%	-15%	1	-6%
O=C1/C(=C/c2ccccc2)Nc2ccccc21	0%	4%	-18%	u	u	-24%
CC[n+]1c(-c2ccc(C)cc2)csc1Nc1c(C)n(C)n(-c2ccccc2)c1=O	12%	-6%	12µM*	-11%	u	15µM*
CCOc1ccc(-c2cc(NC(=O)c3c(F)cccc3F)c(C(=O)O)s2)cc1	15%	-82%	21µM*	8%	-12	-25%
NC(Cc1ccccc1)C(=O)O (configuration not stated)	x	x	-3%	x	x	-2%
CC(C)CCn1c(=O)c(C(=O)N/N=C/c2cccc(F)c2)c(O)c2ccccc21	6%	-1%	0.65µM*	u	22	1.3µM*
Cc1cccc(NC(=O)N2CCCC(CNC(=O)c3ccccc3Cl)C2)c1C (configuration not stated)	1%	2%	-2%	13%	0	0%
N#Cc1sc2nc3c(c(-c4ccco4)c2c1N)CCCC3	26%	-2%	23µM*	0%	37	u
CC(=O)c1c(C)n(-c2ccc(C)cc2)c2ccc(OC(=O)COc3ccccc3)cc12	x	x	7.3µM*	x	x	6.5µM*
O=C1C2CC=CCC2C(=O)N1c1n[nH]c(Cc2ccccc2)n1 (configuration not stated)	7.3µM*	2%	-2%	-1%	10	-13%
O=C(c1cc(C(F)(F)F)cc(C(F)(F)F)c1)N1CCC2(CCCN(Cc3ccccc3)C2)CC1	x	x	-20%	x	x	10%
Cc1nn(C)c(C(=O)N/N=C/c2cc3c(cc2Br)OCO3)c1Br	u	-699%	18µM*	0%	0	u
